This is an account of results in ChEMBL document CHEMBL3988442, “University of Dundee, Small-Polar-MMV Screening Library” (2021).

SMILES strings stand for the structures. The whole screen tested about 48,000 compounds, of which about 13,000 (27%) showed an effect of 50% or more. The list shows a part of the results.

The assay deals with Wolbachia pipientis. In words: Anti-Wolbachia Cell-Based Screen. Particulars: 5 µM. It is filed as functional. Set-up: scale not given: in the data most compounds retested in dose-response had high values.
In the case of `CC(NCC1CCN(CCO)CC1)c1ccc(C(F)(F)F)cc1` (centres undefined), the “Percent Effect” value is 4.315%.

As to `Cc1ccc2cc(CN(C)Cc3nccs3)c(=O)[nH]c2c1`, the “Percent Effect” value is -5.099%.

For `CCOc1ncccc1CNC(=O)Nc1ccc(OC)c(OC)c1`, the “Percent Effect” value was determined as 124%.

Consider `CN(C)c1ccc(NC(=O)NCc2cccnc2N(C)C)cn1`, for which the “Percent Effect” value was determined as 100.5%.

`CC(C)N1CCN2C(=O)N(C3CCCCC3)C[C@H]2C1`: the “Percent Effect” value is listed as 0.5796%.

For `CC(C)(C)c1cnc(CN2CCC(NC(=O)C3CCOCC3)CC2)o1`, the “Percent Effect” value is -13.41%.

Take `Cc1nc2c(c(C)c1CC(=O)Nc1ccccc1F)c(=O)[nH]n2C`: the “Percent Effect” value was -18.93%.

As for `O=C(O)C(F)(F)F.O=C(O)C(F)(F)F.c1cnc(N2CCOCC3(CCCN(CC4CCOCC4)C3)C2)nc1` (centres undefined), the “Percent Effect” value worked out at -3.791%.

Take `CC(CC(=O)NCCNS(C)(=O)=O)C1CCCCC1` (centres undefined): the “Percent Effect” value is 132.7%.

For `N#Cc1ccc(CNc2ncc(C#N)cc2Cl)cc1`, the “Percent Effect” value is on record as 12.93%.

As to `Cc1ncncc1C(=O)N1CCCN(Cc2ncc(Cl)n2C)CC1`, the “Percent Effect” value came out at 13.88%.

Regarding `Cc1ccc2c(c1)C(N1CCOCC1)CC21CCNCC1` (centres undefined), the “Percent Effect” value is on record as -7.905%.

As to `CCc1ncc(CNC2CC(=O)N(CCc3cccc(Cl)c3)C2)cn1` (centres undefined), the “Percent Effect” value was -5.676%.

Turning to `O=C(O)C(F)(F)F.O=C(O)C(F)(F)F.O=C(c1cccnc1)N1Cc2nccn2CC(COc2cccnc2)C1` (centres undefined), the “Percent Effect” value is 111%.

Consider `COCCN1CCO[C@@H]2CN(C(=O)Cc3ccccc3)CC[C@@H]2C1.O=C(O)C(F)(F)F`, for which the “Percent Effect” value is recorded as 12.5%.

For `Cc1noc(C)c1CN1CCc2ncnc(-c3cccnc3)c2CC1.O=C(O)C(F)(F)F.O=C(O)C(F)(F)F`, the “Percent Effect” value came out at 104.6%.

`CCOc1ccccc1-n1c(C2CC(=O)N(C)C2)n[nH]c1=O` (centres undefined): the “Percent Effect” value is 114.8%.

For the molecule `COc1cc(CNCCc2cnn(C)c2)cc2c1OCCO2`, the “Percent Effect” value is -13.22%.

As for `Cc1cc2c(=O)n3c(nc2s1)CCN(Cc1cnn(C)c1C)CC3.Cl`, the “Percent Effect” value is on record as -7.845%.

Take `CCNC(=O)NC1CN(Cc2ccncc2Cl)C[C@@H]1OC` (some centres undefined): the “Percent Effect” value is -18.14%.

As to `CCc1nc(C)c(C(=O)N(C)Cc2cnn(-c3cccc(OC)c3)c2)s1`, the “Percent Effect” value is reported as -4.854%.

In the case of `Cc1cccc(C)c1OC1CN(Cc2cnc(N3CCCC3)nc2)C1`, the “Percent Effect” value is 1.788%.

In the case of `Cc1cnn(C(C)C(=O)NCC2CCN(c3cnn(C)c(=O)c3)CC2)c1` (centres undefined), the “Percent Effect” value is recorded as -4.842%.

As to `Cc1nccn1CCC(=O)N1CCCN(CCCc2ccccc2)CC1`, the “Percent Effect” value is 9.498%.

Take `N#Cc1ccc(N2CCCN(c3nccs3)CC2)nc1`: the “Percent Effect” value is recorded as -14.61%.

For the molecule `Cc1ncn(-c2cc(N3CCN(S(C)(=O)=O)CC3)ncn2)c1C`, the “Percent Effect” value is -0.4612%.

Regarding `Cc1cc(C(=O)N2C[C@@H]3COC[C@]3(COCc3cccnc3)C2)no1`, the “Percent Effect” value was -1.047%.

For `C[C@@H]1CN(C(=O)c2c[nH]c(=O)c(Cl)c2)CC[C@@]1(O)C1CCOCC1`, the “Percent Effect” value is recorded as 3.711%.

Consider `COc1ccc(OCCCN(C)C(=O)C2CCCN2C(N)=O)cc1` (centres undefined), for which the “Percent Effect” value was -3.357%.

As for `CCN(CC)S(=O)(=O)N1CCCC1CC(=O)c1cccs1` (centres undefined), the “Percent Effect” value is recorded as 1.947%.

With `Cn1ccc(C(=O)NC2CCC23CCN(CC2CCOCC2)CC3)c1.O=C(O)C(F)(F)F` (centres undefined), the “Percent Effect” value was 102.1%.

Take `O=C(Cn1cc(-c2ccccc2)ncc1=O)Nc1nnc[nH]1`: the “Percent Effect” value is on record as -2.785%.

In the case of `O=C(O)Cn1ccc(=O)c2cc(Cl)ccc21`, the “Percent Effect” value came to 96.7%.

As to `CCN(C)Cc1cccc(CNC(=O)NCCc2ccccn2)c1`, the “Percent Effect” value came to 112.6%.

Regarding `O=C(C1CCOCC1)N1CCOCC(Cc2ncccn2)C1` (centres undefined), the “Percent Effect” value is 97.13%.

Turning to `CC(NCc1cc2cc(F)ccc2o1)c1nnc2n1CCCC2` (centres undefined), the “Percent Effect” value is recorded as -7.412%.

Turning to `COC(=O)C1CCN(C(=O)Nc2cc(-n3cccc3)ccc2F)CC1`, the “Percent Effect” value is -12.66%.

For the molecule `CCn1nc(C)c(CCNC(=O)c2cccc(-n3cccn3)c2)c1C`, the “Percent Effect” value is -5.095%.

Regarding `CC(C)Oc1ncnc2c1CCN(c1cc(C(F)(F)F)ncn1)CC2`, the “Percent Effect” value is -5.603%.

On to `CC(=O)Nc1ccc(Cl)c(C(=O)N(C)Cc2nc(C)c[nH]2)c1`, for which the “Percent Effect” value is listed as -7.642%.

In the case of `CC(C)COC(C)C(=O)NCc1ccc(OC(C)C)nc1` (centres undefined), the “Percent Effect” value is 0.7864%.

For `Cc1ccc(C)c(S(=O)(=O)CCNC2CCc3ncnn3C2)c1` (centres undefined), the “Percent Effect” value is on record as 114%.

Regarding `Cc1cc2occ(CC(=O)N3CCC4(CCCN(C)C4=O)C3)c2cc1Cl` (centres undefined), the “Percent Effect” value is on record as -29.71%.

For `Cc1ccccc1OC1CN(Cc2c(C)nc3ccccn23)C1`, the “Percent Effect” value is -115.8%.

In the case of `CCN(CC)CC(=O)N1CCCCC1c1nc(C)cs1` (centres undefined), the “Percent Effect” value turned out to be 131.2%.

As for `CNc1cc(C)nc(N2CCC3(CC2)[C@H](O)C[C@@H]3O)n1`, the “Percent Effect” value is reported as -5.411%.

As to `CCCOc1ccc(OCCN2CCOCS2(=O)=O)cc1`, the “Percent Effect” value is listed as -1.298%.

`CNS(=O)(=O)c1ccc(C(=O)N2CCCC2c2cnn(C)c2)o1` (centres undefined): the “Percent Effect” value was found to be -2.298%.

Turning to `O=C(NCCc1c[nH]cn1)C1CCCN(Cc2ccco2)C1` (centres undefined), the “Percent Effect” value was -20.31%.
